Measured values taken from PubChem BioAssay (NCI).
The panel holds about 83,000 compounds, 20% with a hit somewhere; the sample as a whole holds those more often.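 Step 1: grow cells in 96-well plates. Step 2: add test compound at a single concentration. Step 3: incubate 48 h. Step 4: record percent growth.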 Values without a mark were called inactive. The source made the active and inactive calls. Rule for the calls: active = growth percent below 10; inactive = the rest.

Legend:
Assay in all cases: NCI-60 one-dose screen, 48 h (100 = growth as untreated, 0 = no growth, -100 = all killed)
NCI-H23 lung = conditions: 10 µM unless noted
NCI-H226 lung = conditions: 10 µM unless noted
NCI-H322M lung = conditions: 10 µM unless noted
NCI-H460 lung = conditions: 10 µM unless noted
A549/ATCC NSCLC = conditions: 10 µM unless noted
786-0 renal = conditions: 10 µM unless noted
COLO 205 colon = conditions: 10 µM unless noted
DU-145 prostate = conditions: 10 µM unless noted
K-562 leukemia = conditions: 10 µM unless noted
MALME-3M melanoma = conditions: 10 µM unless noted
MDA-MB-231 breast = conditions: 10 µM unless noted
RXF 393 renal = conditions: 10 µM unless noted
SF-268 CNS = conditions: 10 µM unless noted
SF-295 CNS = conditions: 10 µM unless noted
SF-539 CNS = conditions: 10 µM unless noted
UACC-257 melanoma = conditions: 10 µM unless noted
M14 melanoma = conditions: 10 µM unless noted
NCI-H522 lung = conditions: 10 µM

Row | Structure (SMILES) | growth (NCI-H23 lung) | growth (NCI-H226 lung) | growth (NCI-H322M lung) | growth (NCI-H460 lung) | growth (A549/ATCC NSCLC) | growth (786-0 renal) | growth (COLO 205 colon) | growth (DU-145 prostate) | growth (K-562 leukemia) | growth (MALME-3M melanoma) | growth (MDA-MB-231 breast) | growth (RXF 393 renal) | growth (SF-268 CNS) | growth (SF-295 CNS) | growth (SF-539 CNS) | growth (UACC-257 melanoma) | growth (M14 melanoma) | growth (NCI-H522 lung)
1 | COc1cc(-c2nn(-c3ccc(NC(=O)Nc4ccc(Cl)c(C(F)(F)F)c4)cc3)cc2-c2ccncc2)ccc1Cl | 2.97% (active) | 17.9% | 39% | -51.7% (active) | 11.9% | -52.3% (active) | -94% (active) | 34% | 13.2% | 12.1% | 7.76% (active) | -30.2% (active) | 21.7% | -7.8% (active) | 14.7% | -3.17% (active) | 1.7% (active) | –
2 | CC(=O)N1CCN(CCNC(=O)n2cc(-c3ccncc3)c(-c3ccc(O)c(Cl)c3)n2)CC1 | 109% | 112% | 141% | 103% | 100% | 113% | 119% | 105% | 91.8% | 90.6% | 107% | 120% | 107% | 130% | 101% | 103% | 70.2% | –
3 | CCOC(=O)c1c(C)oc2ncnc(Nc3ccc(NC(=O)Nc4ccc(CC)cc4)cc3)c12 | 90.7% | 104% | 102% | 106% | 89.2% | 99.8% | – | 103% | 98% | 101% | 94.7% | 98.3% | 103% | 109% | 89.4% | 111% | 99.9% | 83.5%
4 | COc1cc2cc3cc4cc(OC)c(OC)cc4c(C)[n+]3cc2cc1OC (tested in a mixture with another compound) | 89% | 80% | 89.8% | 89.1% | – | 66.5% | 111% | 79.3% | 58.1% | 86.2% | 94.5% | – | 39.4% | 70.7% | 85% | 51.1% | 78.4% | 56.4%
5 | COc1cc(-c2nn(-c3ccc(NC(=O)c4ccc(Cl)c(Cl)c4)cc3)cc2-c2ccncc2)ccc1Cl | 77.8% | 88.3% | 101% | 48.3% | 68.3% | -34.5% (active) | 52.6% | 82% | 17% | 111% | 54.9% | -55.1% (active) | 67.6% | -42.3% (active) | 47.7% | 110% | 62.3% | –
6 | COc1ccc(Cn2cc3c(c2-c2ccc(OC)cc2)CCc2cnoc2-3)cc1 | 6.98% (active) | 9.5% (active) | 43.5% | 0.836% (active) | 22% | 30.3% | -32.4% (active) | 10.5% | 14.7% | – | 8.41% (active) | -1.78% (active) | 30.5% | – | -28% (active) | 65.2% | 1.32% (active) | 11.1%
7 | Nc1nc2cc(O)ccc2n2cc3c(F)cccc3c12 | 40.9% | 54.8% | 32.5% | 2.35% (active) | 22.6% | 27.6% | 55.1% | 33.4% | 29.4% | 33.3% | 38.8% | 5.51% (active) | 19.1% | 11.9% | 13.7% | 50.9% | 23% | –
8 | CCCCCCCCCCC1OC(C)CC(C)O1 (stereo not drawn) | 100% | 102% | 102% | 106% | 98.7% | 93.4% | 105% | 104% | 86.5% | 98% | 115% | 103% | 96% | 109% | 103% | 113% | 101% | –
9 | O=C(N/N=C/c1coc2ccccc2c1=O)c1cc2oc(-c3ccccc3)cc2[nH]1 | 113% | 114% | 89.4% | 105% | 105% | 106% | 94.3% | 93.8% | 82.6% | -5.98% (active) | 96.8% | 82% | 96.2% | 103% | 89.8% | 118% | – | –
10 | CCCCCCCCCCC(C[N+](C)(C)C/C=C/c1ccccc1)C(O)c1ccccc1 (stereo not drawn) | 7.14% (active) | 29% | 46.7% | 5.75% (active) | 54.5% | -5.14% (active) | -89.2% (active) | 1.19% (active) | -35.9% (active) | -28.6% (active) | -55.9% (active) | -54.3% (active) | -0.479% (active) | 35.6% | 40.5% | 21% | 6.02% (active) | –
11 | COc1ccc(C(O)(c2ccccc2)C(C(=O)O)c2ccccc2)cc1 (stereo not drawn) | 102% | 106% | 105% | 116% | – | 103% | 111% | 118% | 101% | 107% | 103% | 121% | 107% | 118% | 92.7% | 127% | 103% | 98.5%
12 | Br/C(=N\Nc1nn[nH]n1)c1ccccc1 | 98.9% | 90.6% | 96.3% | 105% | – | 92.2% | 104% | 119% | 110% | 104% | 96.4% | 96.3% | 114% | 101% | 96.7% | – | 99% | –
13 | N=C(N)c1ccc(-c2ccc(-c3cc(Cl)cc(Cl)c3)s2)cc1 | -77.4% (active) | -64.7% (active) | -84.4% (active) | -81.1% (active) | -50.8% (active) | -73.3% (active) | – | -89.8% (active) | -55.1% (active) | -74.4% (active) | -78.4% (active) | -90.2% (active) | -66.1% (active) | -87.3% (active) | -92.7% (active) | -44% (active) | -85.3% (active) | -41.2% (active)
14 | Cc1ccccc1-n1c(C)nc2cc(NC(=O)c3ccc(Cl)cc3)ccc2c1=O | 64.3% | 88.8% | 94.2% | 72.4% | 72.2% | 67.6% | 119% | 87.6% | 55.8% | 53.5% | 58.4% | 77.7% | 77.8% | 59.7% | 58.2% | 59.7% | 68.7% | –
15 | Cc1c(Cc2ccccc2)c(=O)oc2c(C)c(OCc3n[nH]c(=S)o3)ccc12 | 57.7% | 84.8% | 63.8% | 3.31% (active) | 26.9% | 68.9% | – | 19.4% | 71.6% | 48.7% | 80.7% | 98.8% | 75.9% | 77% | 92.1% | 88% | 99.3% | 61%
16 | O=c1c(N=Nc2nccs2)c(-c2ccccc2)[nH]n1-c1nc(-c2ccccc2)cs1 | 36.3% | 56.2% | 24.5% | 22.5% | 36.3% | 43.7% | – | 43.8% | 32.4% | 72% | 53.1% | 65.2% | 32.3% | 25% | 39.7% | 39.6% | 28.3% | 20.9%
17 | CC(=O)Nc1ccc(S(=O)(=O)Cl)cc1 | 112% | 95.5% | 111% | 102% | 104% | 104% | 108% | 107% | 98.1% | 111% | 118% | 96.2% | 109% | – | 100% | 131% | 118% | –
18 | Cc1[nH]n(C(=S)Nc2nc3cc(Cl)c(F)cc3s2)c(=O)c1N=Nc1ccc(F)c(Cl)c1 | 97.4% | 95.7% | 119% | 106% | 40.1% | – | 109% | 154% | 89.5% | 139% | 93.5% | – | 90% | – | 108% | -34.2% (active) | 114% | 123%
